# Results as given in PubChem BioAssay (Tox21).
# Records with an inconclusive call do not appear. Where a call stands in place of a potency, no number is given. Unmarked numbers belong to inactive results. Active and inactive are the calls of the source. Unless noted, calls come from the whole dose curve; as a rule, active = well fitted curve in the direction sought with a large enough effect in the repeat runs; inconclusive = weak or mixed curves; inactive = no such curve, though single readings can be large; an effect the other way counts as inactive or inconclusive.
# Tests used:
# [1] = qHTS assay to identify small molecule antagonists of the retinoid-related orphan receptor gamma (ROR-gamma) signaling pathway - cell viability counter screen (AID 1159520); details: Tet-on RORgamma CHO cells viability, ATP luminescence, 16 h; series mostly up to 92.4 µM; note: nearly all actives have a fitted effect of over 50% in size
# Outline: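 Cytotoxicity was read from cellular ATP (CellTiter-Glo luminescence) after 16 hr at 37 C with 1 uM doxycycline induction. The inducer was added 2 hr after compound transfer to Tet-on ROR gamma CHO cells.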
# [2] = qHTS assay to identify small molecule agonists of the AP-1 signaling pathway - cell viability counter screen (AID 1159525; calls by dose curve; note: nearly all actives have a fitted effect of over 55% in size; note: potency is the fitted concentration of half-maximal effect); details: ME-180 AP-1-bla cells viability, ATP luminescence, 5 h; series mostly up to 76.8 µM
# Outline: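 Luminescent ATP readout (Cell Titer Glo, 30 min RT), normalised to DMSO and tetra n-octyl ammonium bromide controls. Cells were ME-180 AP-1-bla in 0.5% dialyzed FBS Opti-MEM, with a 5 h, 37 °C compound exposure.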
# [3] = qHTS assay to identify small molecule agonists of the AP-1 signaling pathway (AID 1159526; calls by dose curve); details: ME-180 (cervical carcinoma) AP-1-bla reporter, beta-lactamase FRET ratio, 5 h; series mostly up to 76.8 µM
# [4] = target: Retinoic acid receptor RXR-alpha (Homo sapiens) (UniProt P19793); assay: qHTS assay to identify small molecule agonists of the RXR signaling pathway (AID 1159527; calls by dose curve; note: nearly all actives have a fitted effect of over 35% in size; note: potency is the fitted concentration of half-maximal effect); details: HEK293T RXRa-UAS-bla, beta-lactamase ratio, 16 h; series mostly up to 76.8 µM
# Outline: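 Read-out: beta-lactamase FRET ratio (405 nm excitation, 460 and 530 nm emission) after 2 hr substrate loading at room temperature. Cells were RXR-alpha-UAS-bla HEK 293T treated with compounds for 16 hr in 2% charcoal-stripped FBS medium.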
# [5] = qHTS assay to identify small molecule agonists of the RXR signaling pathway - cell viability counter screen (AID 1159529); details: RXR-alpha-bla HEK293T viability, CellTiter-Glo, 16 h; series mostly up to 76.8 µM; note: nearly all actives have a fitted effect of over 50% in size; note: potency is the fitted concentration of half-maximal effect
# Outline: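 HEK 293T RXRa-bla cells, 2% CS-FBS; 5 h settle; cpd 16 h 37 C, 5% CO2; CellTiter-Glo 30 min RT, luminescence. Tetraoctyl ammonium bromide as positive control.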
# [6] = qHTS assay to identify small molecule antagonists of the retinoid acid receptor (RAR) signaling pathway - cell viability counter screen (AID 1159551); details: C3RL4 cells viability, ATP luminescence (CellTiter-Glo), 6 h; series mostly up to 92.4 µM; note: nearly all actives have a fitted effect of over 35% in size
# Outline: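 Cytotoxicity counter screen in C3RL4 cells: 6 h compound exposure with 1 uM retinol (final), viability from cellular ATP by luminescence.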
# [7] = qHTS assay to identify small molecule antagonists of the retinoic acid receptor (RAR) signaling pathway (AID 1159552; note: nearly all actives have a fitted effect of over 50% in size; note: potency is the fitted concentration of half-maximal effect); details: C3RL4 RARE luciferase reporter, retinol-stimulated, 6 h; series mostly up to 92.4 µM
# Outline: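 Cells of the C3RL4 line were seeded, incubated overnight, then dosed with compounds in DMSO followed immediately by retinol (1 uM final). Six hours later luciferase detection reagent went in; signal was measured after 30 min at RT.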
# [8] = target: Peroxisome proliferator-activated receptor delta (Homo sapiens) (UniProt Q03181); assay: qHTS assay to identify small molecule agonists of the peroxisome proliferator-activated receptor delta (PPARd) signaling pathway (AID 743212; calls by dose curve); details: HEK293H PPARd-UAS-bla, beta-lactamase FRET ratio, 17 h; series mostly up to 62.6 µM
# Outline: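 HEK293H UAS-bla reporter cells, human PPARd system; compounds delivered in DMSO after 5 h plating, then at 37 C. Beta-lactamase FRET read, 2 h RT substrate step.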
# [9] = qHTS assay to identify small molecule antagonists of the peroxisome proliferator-activated receptor delta (PPARd) signaling pathway - cell viability counter screen (AID 743213); details: PPARd-bla HEK293H viability, CellTiter-Glo luminescence, 17 h; series mostly up to 62 µM; note: nearly all actives have a fitted effect of over 50% in size; note: potency is the fitted concentration of half-maximal effect
# Outline: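 Agonist-stimulated (L165041, 300 nM final) HEK293H PPARd UAS-bla cells are exposed to compounds for 17 h at 37 C, and ATP-based luminescence (CellTiter-Glo) from the same wells reports cytotoxicity.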
# [10] = target: Peroxisome proliferator-activated receptor delta (Homo sapiens) (UniProt Q03181); assay: qHTS assay to identify small molecule antagonists of the peroxisome proliferator-activated receptor delta (PPARd) signaling pathway (AID 743215; active = well fitted inhibition curve with a large enough effect in the signal ratio in the repeat runs, not every such curve was filed as active; the % refers to the signal ratio); details: HEK293H PPARd-UAS-bla, beta-lactamase FRET ratio, antagonist, 17 h; series mostly up to 62 µM
# Outline: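 Inhibition of L165041-driven (300 nM final) PPARd signaling is scored in HEK293H UAS-bla cells. Exposure lasts 17 h at 37 C; beta-lactamase activity is then read by FRET substrate fluorescence after 2 h at room temperature.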
# [11] = target: Bile acid receptor (Homo sapiens) (UniProt Q96RI1); assay: qHTS assay to identify small molecule antagonists of the farnesoid-X-receptor (FXR) signaling pathway (AID 743217; active = well fitted inhibition curve with a large enough effect in the signal ratio in the repeat runs, not every such curve was filed as active; the % refers to the signal ratio); details: HEK293T FXR-UAS-bla, beta-lactamase ratio, CDCA-stimulated, 16 h; series mostly up to 62.6 µM
# Outline: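 Antagonist mode against 50 uM (final) chenodeoxycholic acid stimulation in FXR-bla HEK 293T cells, 16 h at 37 °C. Inhibition detected as reduced beta-lactamase activity via LiveBLAzer B/G FRET fluorescence after 2 h at room temperature.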
# [12] = qHTS assay to identify small molecule agonists of the farnesoid-X-receptor (FXR) signaling pathway - cell viability counter screen (AID 743218); details: FXR-bla HEK293T viability, CellTiter-Glo luminescence, 16 h; series mostly up to 62.6 µM; note: nearly all actives have a fitted effect of over 45% in size
# Outline: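 Cytotoxicity counter-screen run in parallel, same wells: FXR-UAS-bla HEK 293T cells dosed 16 h at 37 C, viability read by CellTiter-Glo luminescence after 30 min at room temperature.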
# [13] = target: Bile acid receptor (Homo sapiens) (UniProt Q96RI1); assay: qHTS assay to identify small molecule agonists of the farnesoid-X-receptor (FXR) signaling pathway (AID 743220; active = well fitted activation curve with a large enough effect in the signal ratio in the repeat runs, not every such curve was filed as active; the % refers to the signal ratio); details: HEK293T FXR-UAS-bla, beta-lactamase FRET ratio, 16 h; series mostly up to 62.6 µM
# Outline: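 Beta-lactamase reporter under UAS control in GeneBLAzer FXR HEK 293T cells (5000/well) measured with LiveBLAzer FRET substrate after 2 h at room temperature. Compound exposure lasted 16 h at 37C.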
# [14] = qHTS assay to identify small molecule antagonists of the farnesoid-X-receptor (FXR) signaling pathway - cell viability counter screen (AID 743221; active = well fitted cell-killing curve with a large enough effect in the repeat runs, not every such curve was filed as active; note: nearly all actives have a fitted effect of over 50% in size); details: FXR-bla HEK293T viability, CellTiter-Glo luminescence, 16 h; series mostly up to 62.6 µM
# Outline: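 Luminescence from CellTiter-Glo measures cytotoxicity in GeneBLAzer FXR-UAS-bla HEK 293T cells. Cells were exposed to compounds with 50 uM chenodeoxycholic acid (final) for 16 h at 37 C, in wells also used for the reporter readout.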
# [15] = target: Vitamin D3 receptor (Homo sapiens) (UniProt P11473); assay: qHTS assay to identify small molecule agonists of the vitamin D receptor (VDR) signaling pathway (AID 743222; calls by dose curve); details: HEK293T VDR-UAS-bla, beta-lactamase FRET ratio, 16 h; series mostly up to 63.5 µM
# Outline: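 Quantitative HTS agonist-mode screen: compounds in DMSO were pin-transferred onto VDR-bla cells and incubated 16 h at 37C, 5% CO2. Reporter activity was detected with LiveBLAzer B/G FRET substrate after 2 h at room temperature.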
# [16] = qHTS assay to identify small molecule agonists of the vitamin D receptor (VDR) signaling pathway - cell viability counter screen (AID 743224); details: VDR-bla HEK293T viability, CellTiter-Glo luminescence, 16 h; series mostly up to 62.6 µM
# Outline: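 Viability is measured in the same wells as the VDR-bla reporter assay: after 16 h compound treatment and 2 h substrate loading, CellTiter-Glo is added and luminescence read 30 min later.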
# [17] = target: Vitamin D3 receptor (Homo sapiens) (UniProt P11473); assay: qHTS assay to identify small molecule antagonists of the vitamin D receptor (VDR) signaling pathway (AID 743223; active = well fitted inhibition curve with a large enough effect in the signal ratio in the repeat runs, not every such curve was filed as active; the % refers to the signal ratio); details: VDR-UAS-bla HEK293T, beta-lactamase FRET ratio, 16 h; series mostly up to 61 µM
# Outline: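 Antagonist mode uses 1alpha,25-dihydroxyvitamin D3 at 3 nM final as stimulus. VDR-bla cells receive compounds in DMSO, incubate 16 h at 37C, then a beta-lactamase FRET substrate for 2 h at room temperature before fluorescence measurement.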
# [18] = qHTS assay to identify small molecule antagonists of the vitamin D receptor (VDR) signaling pathway - cell viability counter screen (AID 743225); details: VDR-bla HEK293T viability, CellTiter-Glo luminescence, 16 h; series mostly up to 61 µM; note: nearly all actives have a fitted effect of over 50% in size
# Outline: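 Read-out: CellTiter-Glo luminescence measured 30 min after reagent addition at room temperature. Cells were VDR-bla HEK 293T exposed 16 h at 37C, 5% CO2, to compound with 3 nM final calcitriol agonist.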
# Sequence of Vitamin D3 receptor (Homo sapiens) (P11473 whole entry, looked up): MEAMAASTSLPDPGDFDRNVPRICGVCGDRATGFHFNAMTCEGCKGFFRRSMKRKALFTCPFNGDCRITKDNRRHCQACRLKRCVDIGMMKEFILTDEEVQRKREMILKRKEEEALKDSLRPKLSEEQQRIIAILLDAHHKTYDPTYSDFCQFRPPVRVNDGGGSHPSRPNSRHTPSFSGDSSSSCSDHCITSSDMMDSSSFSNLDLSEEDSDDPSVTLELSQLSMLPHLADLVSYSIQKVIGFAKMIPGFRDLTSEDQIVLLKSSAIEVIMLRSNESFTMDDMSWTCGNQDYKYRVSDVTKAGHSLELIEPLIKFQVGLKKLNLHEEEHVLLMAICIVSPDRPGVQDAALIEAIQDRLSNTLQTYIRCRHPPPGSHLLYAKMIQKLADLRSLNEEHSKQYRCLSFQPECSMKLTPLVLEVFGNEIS
# Sequence of Retinoic acid receptor RXR-alpha (Homo sapiens) (P19793 whole entry, looked up): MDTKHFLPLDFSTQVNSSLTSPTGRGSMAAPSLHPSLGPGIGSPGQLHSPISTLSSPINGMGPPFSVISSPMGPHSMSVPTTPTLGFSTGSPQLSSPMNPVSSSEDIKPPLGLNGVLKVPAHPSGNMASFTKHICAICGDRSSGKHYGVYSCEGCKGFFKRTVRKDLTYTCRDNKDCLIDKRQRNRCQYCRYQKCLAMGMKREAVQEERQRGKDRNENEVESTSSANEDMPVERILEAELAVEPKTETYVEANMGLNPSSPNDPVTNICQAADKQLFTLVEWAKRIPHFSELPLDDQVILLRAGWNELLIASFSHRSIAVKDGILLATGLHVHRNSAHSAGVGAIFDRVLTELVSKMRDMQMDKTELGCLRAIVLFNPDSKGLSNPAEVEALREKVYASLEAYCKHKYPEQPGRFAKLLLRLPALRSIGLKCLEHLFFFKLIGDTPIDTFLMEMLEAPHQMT
# Sequence of Peroxisome proliferator-activated receptor delta (Homo sapiens) (Q03181 whole entry, looked up): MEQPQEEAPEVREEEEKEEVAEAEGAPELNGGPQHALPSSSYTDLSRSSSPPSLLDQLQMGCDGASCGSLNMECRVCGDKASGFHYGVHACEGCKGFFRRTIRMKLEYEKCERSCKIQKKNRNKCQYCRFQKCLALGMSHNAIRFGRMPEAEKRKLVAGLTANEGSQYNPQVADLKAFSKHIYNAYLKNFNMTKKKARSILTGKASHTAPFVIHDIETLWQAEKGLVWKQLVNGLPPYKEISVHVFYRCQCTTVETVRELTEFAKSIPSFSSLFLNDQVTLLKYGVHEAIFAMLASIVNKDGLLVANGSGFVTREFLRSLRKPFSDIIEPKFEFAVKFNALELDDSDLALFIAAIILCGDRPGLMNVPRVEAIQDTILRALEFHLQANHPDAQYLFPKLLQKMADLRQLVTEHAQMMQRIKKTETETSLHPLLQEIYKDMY
# Sequence of Bile acid receptor (Homo sapiens) (Q96RI1 whole entry, looked up): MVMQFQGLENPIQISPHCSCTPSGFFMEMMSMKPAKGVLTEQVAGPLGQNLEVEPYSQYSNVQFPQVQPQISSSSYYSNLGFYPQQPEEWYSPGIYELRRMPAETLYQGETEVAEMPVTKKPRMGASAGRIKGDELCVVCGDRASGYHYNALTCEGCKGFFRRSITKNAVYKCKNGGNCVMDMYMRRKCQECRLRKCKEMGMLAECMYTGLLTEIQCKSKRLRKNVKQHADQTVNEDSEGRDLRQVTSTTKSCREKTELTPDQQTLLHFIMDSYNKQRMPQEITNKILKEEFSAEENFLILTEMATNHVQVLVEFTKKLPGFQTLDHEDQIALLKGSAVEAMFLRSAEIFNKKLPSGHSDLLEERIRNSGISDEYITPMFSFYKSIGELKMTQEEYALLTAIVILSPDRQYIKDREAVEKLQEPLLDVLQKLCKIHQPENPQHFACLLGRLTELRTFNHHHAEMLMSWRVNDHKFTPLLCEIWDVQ
smiles,measurement,setting,value
C=CC(=O)OCC(Br)CBr (configuration not stated),Potency,[1],inactive
same,Potency,[2],inactive
same,Potency,[3],inactive
same,Potency,[4],inactive
same,Potency,[5],inactive
same,Potency,[6],inactive
same,Potency,[7],inactive
CC(O)(c1ccc(Cl)cc1)c1ccc(Cl)cc1,outcome,[8],inactive
same,Potency,[9],inactive
same,Potency,[10],inactive
same,Potency,[11],inactive
same,Potency,[12],inactive
same,outcome,[13],inactive
same,Potency,[14],inactive
same,outcome,[15],inactive
same,Potency,[1],inactive
same,Potency,[2],54.9 µM (active)
same,Potency,[5],38.9 µM (active)
same,Potency,[7],61.1 µM (active)
c1ccc(-c2ccccc2-c2ccccc2)cc1,Potency,[1],inactive
same,Potency,[2],inactive
same,Potency,[5],43.6 µM (active)
same,Potency,[6],inactive
same,Potency,[7],inactive
Nc1cccnc1N,Potency,[1],inactive
same,Potency,[2],inactive
same,Potency,[3],inactive
same,Potency,[4],inactive
same,Potency,[5],inactive
same,Potency,[7],inactive
CCc1cccc(C)c1N(C(=O)CS(=O)(=O)O)C(C)COC (configuration not stated),Potency,[1],inactive
same,Potency,[2],inactive
same,Potency,[4],inactive
same,Potency,[5],inactive
same,Potency,[7],inactive
c1ccc2occc2c1,Potency,[16],49 µM (active)
same,Potency,[1],inactive
same,Potency,[2],inactive
same,Potency,[4],12.3 µM (active)
same,Potency,[5],inactive
same,Potency,[6],inactive
Cc1cccc2c1ccc1ccccc12,Potency,[1],inactive
same,Potency,[2],inactive
same,Potency,[3],inactive
same,Potency,[4],inactive
same,Potency,[5],inactive
same,Potency,[7],inactive
C=C[Si](C)(C)Cl,"activity, negative = cytotoxicity",[1],5.94% [at 8.39 µM]
same,"viability change, negative = cytotoxic",[2],-3.04% [at 6.97 µM]
same,activation,[4],0.333% [at 6.98 µM]
same,"activity change, negative = cytotoxicity",[6],-1.54% [at 8.39 µM]
same,"activity, negative = inhibition",[7],83.8% [at 8.39 µM]
Cc1c(Cl)c(=O)oc2cc(O)ccc12,Potency,[1],inactive
same,Potency,[2],inactive
same,Potency,[5],inactive
same,Potency,[6],inactive
O=C1OC(=O)c2cc(-c3ccc4c(c3)C(=O)OC4=O)ccc21,Potency,[9],54.9 µM (active)
same,Potency,[14],inactive
same,outcome,[15],inactive
same,Potency,[17],inactive
same,Potency,[16],38.9 µM (active)
same,Potency,[18],inactive
same,Potency,[1],inactive
same,Potency,[2],inactive
same,Potency,[5],inactive
same,Potency,[6],inactive
same,Potency,[7],inactive
